Results taken from PubChem BioAssay (Tox21).
Inconclusive results are not listed. The source made the active and inactive calls. Calls follow the shape of the dose curve; as a rule, active = well fitted curve in the direction sought with a large enough effect in the repeat runs; inconclusive = weak or mixed curves; inactive = no such curve, though single readings can be large; an effect the other way counts as inactive or inconclusive. Non-standard residues stand in square brackets, D forms with d. Residues, ends and D or L forms follow the SMILES beside them. *: point of attachment. Sta = CC(C)C[C@H](N)[C@@H](O)CC(=O)O; Isovaleryl = CC(C)CC(=O)*

Columns and labels:
[1] = qHTS RealTime-Glo MT Cell Viability Assay in HEK293 cells - 32 hour (AID 1224868); also: top concentration of the series differs between compounds; nearly all actives have a fitted effect of over 50% in size
Procedure, shortened: (§1)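 Quantitative high-throughput screen of the Tox21 10K library in HEK293: cells and RealTime-Glo reagents plated together, compound added at 5 h, luminescence monitored through 40 h at 37 C.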

[2] = A CellTox Green Cytotoxicity Assay to monitor cytotoxicity in HEK293 cells - 0 hour (AID 1224869); also: nearly all actives have a fitted effect of over 50% in size
Procedure, shortened: (§2)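 HEK293 cells, 600/well, were preincubated 5 hours and then exposed to compounds at 37 C for up to 40 hours. A cell-impermeant cyanine dye staining dead-cell DNA was read by fluorescence at 0, 8, 16, 24, 32 and 40 h time points.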

[3] = qHTS RealTime-Glo MT Cell Viability Assay in HepG2 cells - 40 hour (AID 1224870); also: nearly all actives have a fitted effect of over 50% in size
Procedure, shortened: (§3)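 HepG2 cells mixed with RealTime-Glo MT reagents (NanoLuc plus cell-permeant prosubstrate) were seeded at 600 cells/well, incubated 5 h at 37 C/5% CO2, then pinned with compounds in DMSO; nonlytic luminescence tracked viability during 40 h treatment.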

[4] = A CellTox Green Cytotoxicity Assay to monitor cytotoxicity in HEK293 cells - 40 hour (AID 1224871); also: nearly all actives have a fitted effect of over 45% in size
Procedure, shortened: as §2

[5] = qHTS RealTime-Glo MT Cell Viability Assay in HEK293 cells - 16 hour (AID 1224872); also: top concentration of the series differs between compounds; nearly all actives have a fitted effect of over 50% in size
Procedure, shortened: as §1

[6] = qHTS RealTime-Glo MT Cell Viability Assay in HepG2 cells - 8 hour (AID 1224873); also: nearly all actives have a fitted effect of over 55% in size
Procedure, shortened: as §3

[7] = qHTS RealTime-Glo MT Cell Viability Assay in HEK293 cells - 40 hour (AID 1224874); details: RealTime-Glo luminescence, stronger effect = lower value; also: nearly all actives have a fitted effect of over 50% in size
Procedure, shortened: (§4)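 600 cells/well were plated with the nonlytic NanoLuc/prosubstrate reagent, pre-incubated 5 h, then given 23 nL of compound in DMSO. Incubation at 37 C for 40 h, with luminescence from viable-cell-reduced substrate read repeatedly from 0 h.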

[8] = A CellTox Green Cytotoxicity Assay to monitor cytotoxicity in HEK293 cells - 24 hour (AID 1224875); also: series mostly up to about 77 µM; nearly all actives have a fitted effect of over 45% in size
Procedure, shortened: as §2

[9] = A CellTox Green Cytotoxicity Assay to monitor cytotoxicity in HepG2 cells - 16 hour (AID 1224876); also: nearly all actives have a fitted effect of over 45% in size
Procedure, shortened: (§5)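 HepG2 cells, 600/well, preincubated 5 h with CellTox Green dye, then exposed to Tox21 compounds in DMSO at 37 C for up to 40 h. Dead-cell DNA fluorescence read at the indicated time point.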

[10] = qHTS RealTime-Glo MT Cell Viability Assay in HepG2 cells - 32 hour (AID 1224877); also: nearly all actives have a fitted effect of over 55% in size
Procedure, shortened: (§6)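 Compound treatment began 5 h after plating HepG2 cells (600/well) with NanoLuc luciferase and prosubstrate. Plates stayed at 37 C for 40 h; luminescence was captured at six time points, 0 h through 40 h.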

[11] = A CellTox Green Cytotoxicity Assay to monitor cytotoxicity in HepG2 cells - 24 hour (AID 1224878); also: nearly all actives have a fitted effect of over 45% in size
Procedure, shortened: as §5

[12] = A CellTox Green Cytotoxicity Assay to monitor cytotoxicity in HepG2 cells - 40 hour (AID 1224879); also: nearly all actives have a fitted effect of over 40% in size
Procedure, shortened: as §5

[13] = qHTS RealTime-Glo MT Cell Viability Assay in HEK293 cells - 0 hour (AID 1224880)
Procedure, shortened: as §4

[14] = A CellTox Green Cytotoxicity Assay to monitor cytotoxicity in HEK293 cells - 32 hour (AID 1224881); also: nearly all actives have a fitted effect of over 40% in size
Procedure, shortened: as §2

[15] = A CellTox Green Cytotoxicity Assay to monitor cytotoxicity in HepG2 cells - 0 hour (AID 1224882); also: nearly all actives have a fitted effect of over 35% in size
Procedure, shortened: as §5

[16] = A CellTox Green Cytotoxicity Assay to monitor cytotoxicity in HepG2 cells - 32 hour (AID 1224883); also: nearly all actives have a fitted effect of over 50% in size
Procedure, shortened: as §5

[17] = A CellTox Green Cytotoxicity Assay to monitor cytotoxicity in HEK293 cells - 8 hour (AID 1224884); also: nearly all actives have a fitted effect of over 35% in size
Procedure, shortened: as §2

[18] = qHTS RealTime-Glo MT Cell Viability Assay in HepG2 cells - 16 hour (AID 1224885); also: nearly all actives have a fitted effect of over 50% in size
Procedure, shortened: as §6

[19] = qHTS RealTime-Glo MT Cell Viability Assay in HEK293 cells - 24 hour (AID 1224886)
Procedure, shortened: as §1

[20] = qHTS RealTime-Glo MT Cell Viability Assay in HEK293 cells - 8 hour (AID 1224887)
Procedure, shortened: as §4
% is scaled to controls: 0 for no effect and ±100 for the full control effect.

CCCCCCCCCCCCCC(=O)OCC
inactive: outcome [1] | outcome [2] | outcome [3] | Potency [4] | outcome [5] | outcome [6] | max response [7] -1.33% | Potency [8] | Potency [9] | outcome [10] | Potency [11] | Potency [12] | Potency [13] | Potency [14] | Potency [15] | Potency [16] | Potency [17] | outcome [18] | outcome [19] | outcome [20]

CC(C)CC(=O)N[C@H](C(=O)N[C@H](C(=O)N[C@@H](CC(C)C)[C@@H](O)CC(=O)N[C@@H](C)C(=O)N[C@@H](CC(C)C)[C@@H](O)CC(=O)O)C(C)C)C(C)C (Isovaleryl-VV[Sta]A[Sta]-OH)
inactive: outcome [1] | outcome [2] | outcome [3] | Potency [4] | outcome [5] | outcome [6] | max response [7] 14.7% | Potency [8] | Potency [9] | outcome [10] | Potency [11] | Potency [12] | Potency [13] | Potency [14] | Potency [15] | Potency [16] | Potency [17] | outcome [18] | outcome [19] | outcome [20]

CC[N+](C)(CC)CC
inactive: outcome [1] | outcome [2] | outcome [3] | Potency [4] | outcome [5] | outcome [6] | max response [7] 13.2% | Potency [8] | Potency [9] | outcome [10] | Potency [11] | Potency [12] | Potency [13] | Potency [14] | Potency [15] | Potency [16] | Potency [17] | outcome [18] | outcome [19] | outcome [20]

COCCCOc1cc(C[C@@H](C[C@H](N)[C@@H](O)C[C@H](C(=O)NCC(C)(C)C(N)=O)C(C)C)C(C)C)ccc1OC
inactive: outcome [1] | outcome [2] | outcome [3] | Potency [4] | outcome [5] | outcome [6] | max response [7] 2.37% | Potency [8] | Potency [9] | outcome [10] | Potency [11] | Potency [12] | Potency [13] | Potency [14] | Potency [15] | Potency [16] | Potency [17] | outcome [18] | outcome [19] | outcome [20]

CCOC(=O)CC(C(C)=O)C(C)=O
inactive: outcome [1] | outcome [2] | outcome [3] | Potency [4] | outcome [5] | outcome [6] | max response [7] 0.909% | Potency [8] | Potency [9] | outcome [10] | Potency [11] | Potency [12] | Potency [13] | Potency [14] | Potency [15] | Potency [16] | Potency [17] | outcome [18] | outcome [19] | outcome [20]

O=C(CCBr)N1CCN(C(=O)CCBr)CC1
inactive: outcome [1] | outcome [2] | outcome [3] | Potency [4] | outcome [5] | outcome [6] | max response [7] 1.87% | Potency [8] | Potency [9] | outcome [10] | Potency [11] | Potency [12] | Potency [13] | Potency [14] | Potency [15] | Potency [16] | Potency [17] | outcome [18] | outcome [19] | outcome [20]

CC(=O)Nc1ccc(OCCOCCOc2ccc(NC(C)=O)cc2)cc1
inactive: outcome [1] | outcome [2] | outcome [3] | Potency [4] | outcome [5] | outcome [6] | max response [7] -1.67% | Potency [8] | Potency [9] | outcome [10] | Potency [11] | Potency [12] | Potency [13] | Potency [14] | Potency [15] | Potency [16] | Potency [17] | outcome [18] | outcome [19] | outcome [20]

O=C(O)Cc1ccccc1Oc1ccc(Cl)cc1Cl
inactive: outcome [1] | outcome [2] | outcome [3] | Potency [4] | outcome [5] | outcome [6] | max response [7] 4.29% | Potency [8] | Potency [9] | outcome [10] | Potency [11] | Potency [12] | Potency [13] | Potency [14] | Potency [15] | Potency [16] | Potency [17] | outcome [18] | outcome [19] | outcome [20]

C[C@@H](CN1CC(=O)NC(=O)C1)N1CC(=O)NC(=O)C1
inactive: outcome [1] | outcome [2] | outcome [3] | Potency [4] | outcome [5] | outcome [6] | max response [7] -3.41% | Potency [8] | Potency [9] | outcome [10] | Potency [11] | Potency [12] | Potency [13] | Potency [14] | Potency [15] | Potency [16] | Potency [17] | outcome [18] | outcome [19] | outcome [20]

Cc1ccccc1C#N
inactive: outcome [1] | outcome [2] | outcome [3] | Potency [4] | outcome [5] | outcome [6] | max response [7] 7.55% | Potency [8] | Potency [9] | outcome [10] | Potency [11] | Potency [12] | Potency [13] | Potency [14] | Potency [15] | Potency [16] | Potency [17] | outcome [18] | outcome [19] | outcome [20]

CC(C)=CCC/C(C)=C\C#N
inactive: outcome [1] | outcome [2] | outcome [3] | Potency [4] | outcome [5] | outcome [6] | max response [7] 15.8% | Potency [8] | Potency [9] | outcome [10] | Potency [11] | Potency [12] | Potency [13] | Potency [14] | Potency [15] | Potency [16] | Potency [17] | outcome [18] | outcome [19] | outcome [20]

CC(C)(C)c1ccc(C(=O)CCCCl)cc1
inactive: outcome [1] | outcome [2] | outcome [3] | Potency [4] | outcome [5] | outcome [6] | max response [7] -1.09% | Potency [8] | Potency [9] | outcome [10] | Potency [11] | Potency [12] | Potency [13] | Potency [14] | Potency [15] | Potency [16] | Potency [17] | outcome [18] | outcome [19] | outcome [20]
